TGFb SMAD3 inh: inhibitors of TGF-b signaling; HepG2 CAGA-GFP TGF-b/SMAD3 reporter, GFP fluorescence, 18 h; TGF-beta stimulated, 500 pg/mL final; Potency, µM (top dose mostly 46.1 µM), inactives show at the highest dose activity, negative = inhibition, hits mostly inhibitors; hit rate 1.2% among 410,000; AID 588855; also: potency is read from the fitted curve at half-maximal effect; % is scaled to controls: 0 for no effect and ±100 for the full control effect; nearly all actives have a fitted effect of over 65% in size
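Cell-based qHTS in HEPG2 carrying a CAGA-GFP Smad reporter; compounds added before 500 pg/mL final TGF-beta, 18 h incubation at 37 degrees C, GFP fluorescence quantified per cell by imaging cytometry.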
IL1B secr inh: inflammasome signaling inhibition, IL-1 beta readout | THP-1 LPS/ATP IL-1B secretion, AlphaLISA, 16 h; stronger effect = lower value | activity change, % at 57.5 µM | hit rate 4.7% among 360,000 | AID 743279; in the data active = activity change below about -50%; inconclusive = mostly about -30% to -49%; also: % is scaled to controls: 0 for no effect and ±100 for the full control effect
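Secreted IL-1B measured by AlphaLISA bead assay after 16 h compound exposure of THP-1 cells; compounds (final up to 57.5 uM) added 1 h before LPS (250 ng/mL) and ATP (1.25 mM) stimulation; lower signal means less secretion.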
TDP1 cell noCPT: qHTS for Inhibitors of human tyrosyl-DNA phosphodiesterase 1 (TDP1): qHTS in cells in absence of CPT. Potency, µM (top dose mostly 46.2 µM), inactives show top-dose activity change, negative = growth inhibition, hits mostly inhibitors. hit rate 15% among 420,000. DT40 Tdp1-/- hTDP1 cells, no CPT, ATP luminescence, 48 h; also: potency is read from the fitted curve at half-maximal effect; % is scaled to controls: 0 for no effect and ±100 for the full control effect; nearly all actives have a fitted effect of over 55% in size
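Growth of hTDP1-complemented DT40 Tdp1-knockout cells is measured by ATP luminescence after at least 48 hr compound exposure at 37 °C, with DMSO substituting for the 20 nM CPT used in the parallel screen.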
HepG2 tox: counter-screen for TGF-b inhibitors: cytotoxicity in HepG2 cells; HepG2 CAGA-GFP viability, ATP luminescence, 18 h; Potency, µM (highest dose often 46.1 µM), inactives show at the top dose activity change, negative = cytotoxicity, usual class: cytotoxic; hit rate 0.76% among 410,000; also: potency is read from the fitted curve at half-maximal effect
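HepG2 CAGA-GFP cells (1000/well, DMEM with 1% FBS) received compound, then TGF-beta at 500 pg/mL final, and were incubated 18 hours at 37 degrees C. Viability was read by CellTiter-Glo luminescence. Media-only wells were set as complete cell-killing and DMSO as no toxicity.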
DT40 TDP1 CPT: growth inhibition of DT40 Tdp1-/-;hTDP1 cells with camptothecin (screen for TDP1 inhibitors); chicken DT40 Tdp1-/-;hTDP1 cells + 20 nM CPT, ATP luminescence, 48 h; Potency, µM (titrated, usually from 46.2 µM), for the others: at the top dose activity change, negative = growth inhibition, most hits filed as inhibitors; hit rate 12% among 420,000; also: potency is read from the fitted curve at half-maximal effect; % is scaled to controls: 0 for no effect and ±100 for the full control effect; nearly all actives have a fitted effect of over 55% in size
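Cell growth measured by CellTiter-Glo luminescence after a minimum 48 h, 37 C compound exposure with 20 nM CPT in Tdp1-knockout DT40 cells stably expressing hTDP1, seeded 400/well; qHTS titration format.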
TDP1 inh: inhibitors of human tyrosyl-DNA phosphodiesterase TDP1; recombinant TDP1, AlphaScreen DNA substrate cleavage; Potency, µM (series often up to 130 µM), for inactives: at the highest dose activity change, negative = inhibition, usual class: inhibitors; hit rate 0.28% among 350,000; also: potency is read from the fitted curve at half-maximal effect; % is scaled to controls: 0 for no effect and ±100 for the full control effect; nearly all actives have a fitted effect of over 40% in size
Target sequence (Q9NUW8 whole entry, looked up): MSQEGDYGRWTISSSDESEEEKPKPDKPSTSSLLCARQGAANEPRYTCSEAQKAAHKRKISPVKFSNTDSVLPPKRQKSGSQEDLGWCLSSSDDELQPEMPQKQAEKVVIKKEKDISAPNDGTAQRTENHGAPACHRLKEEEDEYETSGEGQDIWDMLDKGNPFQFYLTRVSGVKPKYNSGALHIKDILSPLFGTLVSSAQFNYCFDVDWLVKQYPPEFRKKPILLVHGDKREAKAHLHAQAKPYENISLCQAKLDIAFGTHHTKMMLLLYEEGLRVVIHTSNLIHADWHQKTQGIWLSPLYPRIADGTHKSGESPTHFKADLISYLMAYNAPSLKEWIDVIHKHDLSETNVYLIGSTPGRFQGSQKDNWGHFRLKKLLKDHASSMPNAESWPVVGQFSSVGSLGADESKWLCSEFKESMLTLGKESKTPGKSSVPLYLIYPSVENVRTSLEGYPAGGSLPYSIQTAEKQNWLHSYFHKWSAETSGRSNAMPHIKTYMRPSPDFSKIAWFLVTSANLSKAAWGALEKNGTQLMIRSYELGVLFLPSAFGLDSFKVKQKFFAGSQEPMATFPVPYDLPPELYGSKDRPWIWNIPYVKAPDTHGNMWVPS
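Here, a 5' biotin and 3' phosphotyrosine-FITC DNA oligonucleotide reports Tdp1 activity: intact substrate bridges AlphaScreen beads, while cleavage leaves a 3' phosphate and drops signal. All incubations at room temperature.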
Numbers without * were called inactive; [ ] = remark or other dose. This is a sample that favours compounds with a hit; in the whole collection about 19% have one here. Unless noted, calls follow the shape of the dose curve; as a rule, active = well fitted curve in the direction sought with a large enough effect; inconclusive = small, poorly fitted or top-dose-only effect, or another doubt; inactive = no such curve, though single readings can be large; an effect the other way counts as inactive or inconclusive.

For COc1ccc(C)cc1NC(=O)C(Sc1nnc(-c2ccncc2)n1-c1ccc(Cl)cc1)c1ccccc1 (configuration not stated) the results were TGFb SMAD3 inh inconclusive, IL1B secr inh -59*, TDP1 cell noCPT 16µM*, HepG2 tox -19%, DT40 TDP1 CPT inconclusive and TDP1 inh 0%.
`NS(=O)(=O)c1ccc(N=Cc2c(O)c3ccccc3oc2=O)cc1` gave TGFb SMAD3 inh inconclusive, IL1B secr inh -11, TDP1 cell noCPT -20%, HepG2 tox -17%, DT40 TDP1 CPT 11% and TDP1 inh 0%.
Cc1csc2c(=O)sc(NC(=O)c3cccs3)nc12 was read as TGFb SMAD3 inh -1%, IL1B secr inh 8, TDP1 cell noCPT inconclusive, HepG2 tox -4%, DT40 TDP1 CPT -23% and TDP1 inh -4%.
Screening COC(=O)[C@@]12CCCCN1[C@H](c1ccc(-c3ccc(OC)cc3)cc1)[C@H]1C(=O)N(C)C(=O)[C@H]12 returned TGFb SMAD3 inh -6%, IL1B secr inh -1, TDP1 cell noCPT 9.2µM*, HepG2 tox 1%, DT40 TDP1 CPT 12µM* and TDP1 inh 0%.
Screening O=C(COC(=O)CC1SC(N2CCCC2)=NC1=O)Nc1c(F)c(F)c(F)c(F)c1F (configuration not stated) returned TGFb SMAD3 inh -4%, IL1B secr inh -15, TDP1 cell noCPT -6%, HepG2 tox 2%, DT40 TDP1 CPT -1% and TDP1 inh -2%[56.1 µM].
Screening N#C/C(=C\c1ccc(OCc2ccc(F)cc2)cc1)C(=O)Nc1cccc(C(=O)O)c1 returned TGFb SMAD3 inh 1%, IL1B secr inh -3, TDP1 cell noCPT 3%, HepG2 tox -18%, DT40 TDP1 CPT 3% and TDP1 inh 45µM*.
Screening CCCn1cc(CN2CCC(n3nccc3NC(=O)C(OC)c3ccccc3)CC2)c(C)n1 (configuration not stated) returned TGFb SMAD3 inh 3%, IL1B secr inh 27, TDP1 cell noCPT inconclusive, HepG2 tox -3%, DT40 TDP1 CPT 7% and TDP1 inh 1%.
CC(C)(C)OC(=O)C[C@@H]1C/C=C\C[C@H](CC(=O)N(CCO)Cc2ccccc2)C(=O)N[C@H](Cc2ccccc2)COC1=O was read as TGFb SMAD3 inh 2%, IL1B secr inh -19, TDP1 cell noCPT 23µM*, HepG2 tox -6%, DT40 TDP1 CPT inconclusive and TDP1 inh -1%.
`COc1ccc(OC)c(NC(=O)CSc2nnc(-c3ccco3)n2-c2ccccc2)c1` gave TGFb SMAD3 inh -10%, IL1B secr inh -1, TDP1 cell noCPT inconclusive, HepG2 tox -16%, DT40 TDP1 CPT 21µM* and TDP1 inh 10%.
For O=C(CSc1nnc(-c2ccccc2)c(-c2ccccc2)n1)Nc1ncc(Cl)cc1Cl the results were TGFb SMAD3 inh 6%, IL1B secr inh -15, TDP1 cell noCPT -15%, HepG2 tox -24%, DT40 TDP1 CPT -2% and TDP1 inh 3%.
`CC(=O)c1c(C)[nH]c(C(=O)N(C)CC(=O)Nc2ccc(Cl)c(C(F)(F)F)c2)c1C` gave TGFb SMAD3 inh -28%, IL1B secr inh 25, TDP1 cell noCPT inconclusive, HepG2 tox -12%, DT40 TDP1 CPT inconclusive and TDP1 inh 2%.
For C=CS(=O)(=O)c1ccc(Oc2ccc(S(=O)(=O)C=C)cc2)cc1 the results were TGFb SMAD3 inh 0%, IL1B secr inh -105*, TDP1 cell noCPT 2.3µM*, HepG2 tox 3.2µM*, DT40 TDP1 CPT 2.3µM* and TDP1 inh 2%.
For Cc1nnc(C)c2c(C)n(-c3ccccc3)c(C)c12 the results were TGFb SMAD3 inh -4%, IL1B secr inh 21, TDP1 cell noCPT 23µM*, HepG2 tox -40% and DT40 TDP1 CPT 23µM*.
Screening Cc1ccc(-n2c(C)c3c(C)nnc(C)c3c2C)cc1N returned TGFb SMAD3 inh -11%, IL1B secr inh 18, TDP1 cell noCPT inconclusive, HepG2 tox -3%, DT40 TDP1 CPT 21µM* and TDP1 inh 5%.
Screening O=C(C1CC(=O)N(C2CCCC2)C1)N1CCN(c2cccc(Cl)c2)CC1 (configuration not stated) returned TGFb SMAD3 inh inconclusive, IL1B secr inh 1, TDP1 cell noCPT 23µM*, HepG2 tox -20%, DT40 TDP1 CPT 18µM* and TDP1 inh 1%.
`CCCCCCc1cc2cc(C(=O)NC)c(=N)oc2cc1O` gave TGFb SMAD3 inh 29%, IL1B secr inh -2, TDP1 cell noCPT 21µM*, HepG2 tox -1%, DT40 TDP1 CPT inconclusive and TDP1 inh 0%.
`Cc1ccc(Cl)cc1NC(=O)C(=O)N1CCCCC1` gave TGFb SMAD3 inh 4%, IL1B secr inh -9, TDP1 cell noCPT -12%, HepG2 tox -2%, DT40 TDP1 CPT -1% and TDP1 inh 0%.
Screening CC(Sc1nnc(Nc2ccccc2F)s1)C(=O)NC1CC1 (configuration not stated) returned TGFb SMAD3 inh -1%, IL1B secr inh 10, TDP1 cell noCPT 10%, HepG2 tox 3%, DT40 TDP1 CPT -3% and TDP1 inh 1%.
Screening COc1ccc(N(C)C(=O)CN(C)S(=O)(=O)c2ccc3c(c2)c(=O)n(C)c(=O)n3C)c(OC)c1 returned TGFb SMAD3 inh 4%, IL1B secr inh 9, TDP1 cell noCPT inconclusive, HepG2 tox 1%, DT40 TDP1 CPT 9% and TDP1 inh 2%.
For CN(C)c1ccc(N2C(=NC(=O)CC3CCCCC3)SC3CS(=O)(=O)CC32)cc1 (configuration not stated) the results were TGFb SMAD3 inh 4%, IL1B secr inh -20, TDP1 cell noCPT 2%, HepG2 tox -1%, DT40 TDP1 CPT -8% and TDP1 inh 4%.
For CN1CCOc2cc(S(=O)(=O)NCc3ccc(S(N)(=O)=O)cc3)ccc21 the results were TGFb SMAD3 inh -17%, IL1B secr inh inactive, TDP1 cell noCPT -6%, HepG2 tox 7%, DT40 TDP1 CPT 4% and TDP1 inh 5%.
O=C1C(=O)c2c(C(=O)c3ccccc3)coc2-c2ccccc21 was read as TGFb SMAD3 inh 8.9µM*, IL1B secr inh inconclusive, TDP1 cell noCPT 2.1µM*, HepG2 tox 13µM*, DT40 TDP1 CPT 3.3µM* and TDP1 inh 4%.
Nc1c(C(=O)O)sc2nc(-c3ccc(F)cc3)cc(-c3ccccc3)c12 was read as TGFb SMAD3 inh -8%, IL1B secr inh 28, TDP1 cell noCPT inconclusive, HepG2 tox -5%, DT40 TDP1 CPT -28% and TDP1 inh 1%.
